The record followed here is PubChem BioAssay (NCATS).

Molecules are shown by their SMILES. Records with an inconclusive call do not appear. Activity calls are given as the source filed them. Calls follow the shape of the dose curve; as a rule, active = well fitted inhibition curve with a large enough effect; inconclusive = small, poorly fitted or top-dose-only effect; inactive = flat fitted curve, though single readings scatter.
% is scaled to controls: 0 for no effect and ±100 for the full control effect; potency is read from the fitted curve at half-maximal effect.

This test has as its system HEK293. In words: Cytotoxic Profiling of Annotated Libraries Using Quantitative High-Throughput Screening (AID 1296008). Also: nearly all actives have a fitted effect of over 60% in size. To be noted: Five cell lines viability, CellTiter-Glo ATP luminescence, 48-72 h; max response: active compounds read low. A digest of the protocol:
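Cells exposed to compounds for 48 or 72 hr at 37 degrees Celsius. Viability read as ATP-coupled luminescence with CellTiter-Glo after 10 min at room temperature.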
For `CC1(O)CC(O)C2(O)C=COC(O[C@@H]3O[C@H](CO)[C@@H](O)[C@H](O)[C@H]3O)C12` (some centres undefined), the max response is 4.59% (inactive).
On the same count and under the same terms, in the case of `Nc1nc2c(ncn2[C@@H]2O[C@H](CO)[C@@H](O)[C@H]2O)c(=O)[nH]1` it was -9.89% (inactive).
The same measure, in the same setting: the same measure for `C=C1C(O)C(O)C2(CC3C(C)=CCC4C(C)(CO)CCCC34C)OC2C1O` (centres undefined): -13.5% (inactive); for `CCOCCn1nc(CC)c2nc(N3CCC(C(=O)O)CC3)nc(Nc3cc(C)ccn3)c21`: -20% (inactive).
Consider `CN(C)C/C=C/C(=O)Nc1cccc(C(=O)Nc2ccc(Nc3nccc(-c4cccnc4)n3)cc2)c1`, for which the Potency was 5800 nM (active).
With `C/C=C(\C)C(=O)OCC1OC(OC2OC(COC(=O)/C(C)=C/C)C(OC3OC(CO)C(OC(=O)/C(C)=C/C)C(OC(=O)/C(C)=C/C)C3O)C(O)C2O)C(O)C(O)C1OC1OC(CO)C(OC(=O)/C(C)=C/C)C(OC(=O)/C(C)=C/C)C1O` (centres undefined), the max response was -7.34% (inactive).
On to `COC(=O)C12CCC(C)C(C)C1C1=CCC3C4(C)CCC(OC(C)=O)C(C)(C)C4CCC3(C)C1(C)CC2` (centres undefined), for which the max response was 0.571% (inactive).
On the same count and under the same terms, in the case of `COC1CC(O[C@H]2CC[C@@]3(C)C(=CC[C@]4(O)C3[C@H](OC(C)=O)[C@@H](OC(=O)c3ccccc3)[C@]3(C)[C@@H](C(C)=O)CC[C@@]34O)C2)OC(C)C1OC1CC(OC)C(OC2CC(OC)C(OC3OC(C)C(OC4OC(CO)C(O)C(O)C4O)C(OC)C3O)C(C)O2)C(C)O1` (some centres undefined) it was 1.75% (inactive).
In the case of `O=S(=O)(NCC1CC1)c1ccc(Nc2nccc(N3CCCc4cc(O)ccc43)n2)cc1`, the Potency was 1640 nM (active).
As to `CNS(=O)(=O)CC1CCC(N(C)c2ncnc3[nH]ccc23)CC1` (centres undefined), the max response is -8.69% (inactive).
Take `C/C(=C\CCC(C)CCO)C(=O)O[C@@H]1[C@@H](O)[C@H](OC2OC=C(C(=O)O)C3CCC(C)(O)C23)O[C@H](CO)[C@H]1O` (some centres undefined): the max response is 0.262% (inactive).
Regarding `C[C@H](Oc1ccc(S(C)(=O)=O)cc1C(=O)N1CCN(c2ncc(C(F)(F)F)cc2F)CC1)C(F)(F)F`, the max response is -24.7% (inactive).
On the same count and under the same terms, the same measure for `CC(=O)O[C@H]1C[C@@]2(C)[C@@H](CC[C@H]3[C@@]4(C)C=CC(=O)[C@@H](C)[C@@H]4[C@H](O)C(=O)[C@@]32C)/C1=C(/CCC=C(C)C)C(=O)O`: -6.72% (inactive); for `C[C@@H]1CN(Cc2ccccc2)C[C@H]1c1nc2c(cnn2C2CCOCC2)c(=O)[nH]1`: 2.89% (inactive).
With `COC(=O)CCc1cc2ccoc2c(OC)c1O[C@@H]1O[C@H](CO)[C@@H](O)[C@H](O)[C@H]1O`, the max response was -10.4% (inactive).
As to `COc1ccc(Cl)c(Nc2nc3ccccc3nc2NS(=O)(=O)c2cccc(NC(=O)C(C)(C)N)c2)c1`, the max response was -13.5% (inactive).
Turning to `CC[C@H](CO)Nc1nc(NCc2ccc(-c3ccccn3)cc2)c2ncn(C(C)C)c2n1`, the Potency was 206 nM (active).
Take `CC(C)C[C@H](CC(=O)NO)C(=O)N[C@@H](Cc1ccc2ccccc2c1)C(=O)N[C@@H](C)C(=O)NCCN`: the max response is 0.393% (inactive).
In the case of `O=C(O)c1ccc(OC2OC(CO)C(O)C(O)C2O)cc1` (centres undefined), the max response is -2.82% (inactive).
As for `C[C@H](NC(=O)CCc1nc2ccccc2c(=O)[nH]1)c1ccccc1`, the max response was -7.11% (inactive).
As for `CC1(C)CC[C@]2(C(=O)O)CC[C@]3(C)C(=CCC4[C@@]5(C)CC[C@H](O[C@@H]6O[C@H](CO)[C@@H](O)[C@H](O)[C@H]6O[C@@H]6O[C@H](CO)[C@@H](O)[C@H](O)[C@H]6O)[C@@](C)(CO)C5CC[C@]43C)[C@@H]2C1` (some centres undefined), the max response is -6.18% (inactive).
Regarding `O=C(O)c1ccc(CN2CCC(CN[C@@H]3C[C@H]3c3ccccc3)CC2)cc1`, the max response was -15.7% (inactive).
With `CC1C(=O)CC2C3CCC(C(=O)O)C12CC3(C)CO` (centres undefined), the max response is 0.671% (inactive).
Turning to `OC[C@H]1O[C@@H](Oc2cc(O)c3c(c2)O[C@@H](c2ccc(O)cc2)[C@H](O)C3)[C@H](O)[C@@H](O)[C@@H]1O`, the max response was -5.13% (inactive).
Still for that read-out and setting: the same measure for `NC(=O)Nc1cc(-c2cccc(F)c2)sc1C(=O)NC1CCCNC1` (centres undefined): -108% (inactive).
Take `CC(C)NCC(C(=O)N1CCN(c2ncnc3c2C(C)CC3O)CC1)c1ccc(Cl)cc1` (centres undefined): the Potency is 580 nM (active).
Regarding `CCO[C@@H]1OC(=O)C[C@@H]1NC(=O)[C@@H]1CCCN1C(=O)[C@@H](NC(=O)c1ccc(N)c(Cl)c1)C(C)(C)C`, the max response is 1.39% (inactive).
Take `CC1(C)CC[C@]2(C(=O)O[C@@H]3O[C@H](CO)[C@@H](O)[C@H](O)[C@H]3O)CC[C@]3(C)C(=CCC4[C@@]5(C)C[C@@H](O)[C@H](O)[C@](C)(C=O)C5CC[C@]43C)[C@@H]2[C@@H]1O` (some centres undefined): the max response was -5.81% (inactive).
On the same count and under the same terms, in the case of `O=C(O)/C=C/c1ccc(O)c(O[C@@H]2O[C@H](CO)[C@@H](O)[C@H](O)[C@H]2O)c1` it was -13.2% (inactive); in that of `CN(C)CC1CCOC1(c1ccccc1)c1ccccc1` (centres undefined), -21.7% (inactive); in that of `O=C1CC2(CCCC2)[C@H](O)C(=O)N1CCCCN1CCN(c2ncccn2)CC1`, -2.49% (inactive).
Consider `CC(C)/C=C1\NC(=O)C(C(C)C)n2c1nc1c(c2=O)C=CC=CO1` (centres undefined), for which the max response is 2.88% (inactive).
In the case of `CCC(C)C(=O)O[C@H]1CCC=C2C=C[C@H](C)[C@H](CC[C@@H](O)C[C@@H](O)CC(=O)O)[C@H]21` (some centres undefined), the max response was 0.832% (inactive).
Turning to `COc1cc(O)cc(C)c1C(=O)OC1C(CO)OC(OC2C(O)C(O)C(O)C(O)C2O)C(O)C1O` (centres undefined), the max response was 4.85% (inactive).
With `Cc1cc(O)c(-c2ccc([C@@H](C)CN(C)C)cc2)c2c1[nH]c(=O)c1sccc12`, the Potency was 25.9 nM (active).
For `C=CC1C(OC2OC(CO)C(O)C(O)C2O)OC=C2C(=O)N3C(C(=O)O)Cc4c([nH]c5ccccc45)C3CC21` (centres undefined), the max response is 0.732% (inactive).
Turning to `C=C1OC2CC(C(=O)O)C=CC2NC1=O` (centres undefined), the max response is 3.15% (inactive).
Turning to `C=CC1C(OC2OC(CO)C(O)C(O)C2O)OC=C(C(=O)OC)C1CC1CC(=O)CC(CCc2ccc(O)cc2)O1` (centres undefined), the max response is -3.27% (inactive).
Consider `CCOC(=O)CCN(C(=O)c1ccc2c(c1)nc(CNc1ccc(C(=N)N)cc1)n2C)c1ccccn1`, for which the max response is -11% (inactive).
